{"source": "paper PMC4336329", "about": "(PLoS ONE, 2015)", "note": "In all, about 310,000 compounds went through this assay and about 14,000 (4.5%) showed an effect of 50% or more. Effects have a minus sign here. What follows is part of a selection rich in strong results, with near analogues and random picks from the rest.", "data": [{"biological_target": "human ether-à-go-go-related gene (hERG) potassium channel (human, UniProt Q12809)", "sequence (Q12809 whole entry, looked up)": "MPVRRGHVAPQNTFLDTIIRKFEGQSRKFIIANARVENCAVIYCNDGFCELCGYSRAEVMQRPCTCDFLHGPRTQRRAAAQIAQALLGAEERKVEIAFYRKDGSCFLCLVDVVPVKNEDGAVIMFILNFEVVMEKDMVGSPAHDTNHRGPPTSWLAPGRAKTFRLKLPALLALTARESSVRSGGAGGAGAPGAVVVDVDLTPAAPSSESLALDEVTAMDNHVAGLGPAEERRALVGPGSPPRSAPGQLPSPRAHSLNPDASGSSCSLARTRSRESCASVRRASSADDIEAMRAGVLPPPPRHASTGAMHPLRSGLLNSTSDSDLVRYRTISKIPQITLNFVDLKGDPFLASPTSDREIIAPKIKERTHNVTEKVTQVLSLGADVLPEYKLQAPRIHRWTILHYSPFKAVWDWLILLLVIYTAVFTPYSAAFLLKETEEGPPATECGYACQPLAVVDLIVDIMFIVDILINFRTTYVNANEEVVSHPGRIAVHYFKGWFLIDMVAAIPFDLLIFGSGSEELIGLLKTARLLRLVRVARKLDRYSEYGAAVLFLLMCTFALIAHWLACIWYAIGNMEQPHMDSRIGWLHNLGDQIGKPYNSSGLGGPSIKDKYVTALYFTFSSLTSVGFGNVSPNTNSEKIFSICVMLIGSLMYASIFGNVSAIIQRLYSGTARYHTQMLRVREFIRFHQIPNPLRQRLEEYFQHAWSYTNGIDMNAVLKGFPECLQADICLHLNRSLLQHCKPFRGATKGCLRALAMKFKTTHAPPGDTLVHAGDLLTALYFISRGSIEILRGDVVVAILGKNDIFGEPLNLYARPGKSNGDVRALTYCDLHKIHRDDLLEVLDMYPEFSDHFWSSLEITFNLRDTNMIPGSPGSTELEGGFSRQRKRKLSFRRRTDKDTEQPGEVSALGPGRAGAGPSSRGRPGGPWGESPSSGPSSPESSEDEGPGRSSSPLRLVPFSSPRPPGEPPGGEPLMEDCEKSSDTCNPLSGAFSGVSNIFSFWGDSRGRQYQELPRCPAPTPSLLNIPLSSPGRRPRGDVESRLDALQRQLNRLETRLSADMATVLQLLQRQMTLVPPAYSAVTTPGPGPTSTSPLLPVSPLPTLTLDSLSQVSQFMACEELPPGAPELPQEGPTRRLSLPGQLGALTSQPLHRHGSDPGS", "experiment": "primary screen, population patch clamp on CHO cells stably expressing hERG; higher = less effect of the substance", "units": {"hERG current change (%, negative = inhibition) at 10uM": "%"}, "values": [{"molecule": "C/C=C(\\C)C(=O)OC1C(C)=C2C(C1OC(=O)CCCCC)C(C)(OC(C)=O)CC(OC(=O)CCC)C1(O)C2OC(=O)C1(C)O", "note": "(stereo not shown);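 also: peak tail current of the secondary pulse compared with the same well before compound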", "hERG current change (%, negative = inhibition) at 10uM": -6.49}, {"molecule": "O=C1C2CCCN2C(c2ccccc2F)N1c1cccc(Cl)c1", "note": "(stereo not shown)", "hERG current change (%, negative = inhibition) at 10uM": 3.69}, {"molecule": "CCN(CC)c1ccc(NC(=O)CN2CCN(CC(=O)Nc3ccc(F)cc3)CC2)cc1", "hERG current change (%, negative = inhibition) at 10uM": -76.4}, {"molecule": "Cc1cc(C)nc(/N=C(\\N)Nc2ccc(S(=O)(=O)Nc3nccc(C)n3)cc2)n1", "hERG current change (%, negative = inhibition) at 10uM": 19.8}, {"molecule": "Cc1ccc(NS(=O)(=O)c2cccs2)c(C)c1", "hERG current change (%, negative = inhibition) at 10uM": -2.42}, {"molecule": "COC(=O)CSC1=C(C#N)C(c2ccccc2OC)C(C(=O)OC)C(=O)N1", "note": "(stereo not shown)", "hERG current change (%, negative = inhibition) at 10uM": 15.6}, {"molecule": "CC1=NN(c2ccc(Cl)cc2)C(=O)C1", "hERG current change (%, negative = inhibition) at 10uM": 3.77}, {"molecule": "c1ccc(CN2CCN(c3ncccn3)CC2)cc1", "hERG current change (%, negative = inhibition) at 10uM": 11.6}, {"molecule": "CCN(CC)c1cc(-c2ccccc2)ncn1.Cl", "hERG current change (%, negative = inhibition) at 10uM": -16.5}, {"molecule": "Nc1ncc([N+](=O)[O-])s1", "hERG current change (%, negative = inhibition) at 10uM": 19.6}, {"molecule": "c1ccc(-c2ccc(-c3ccccn3)s2)nc1", "hERG current change (%, negative = inhibition) at 10uM": -8.87}, {"molecule": "O=C(CN1CCN(c2ccccc2F)CC1)c1ccc2c(c1)OCO2", "hERG current change (%, negative = inhibition) at 10uM": -10.3}, {"molecule": "Cc1cccc(C2c3[nH]c4ccccc4c3CCN2C(=O)Cc2n[nH]c(C)n2)n1", "note": "(stereo not shown)", "hERG current change (%, negative = inhibition) at 10uM": 5.57}, {"molecule": "CCOC(=O)C1(CCOC)CCN(Cc2cnc(-c3cccc(C)c3)nc2)CC1", "hERG current change (%, negative = inhibition) at 10uM": -5.81}, {"molecule": "O=C(NCC(c1cccnc1)N1CCN(c2ccccc2)CC1)Oc1ccccc1", "note": "(stereo not shown)", "hERG current change (%, negative = inhibition) at 10uM": -19.2}, {"molecule": "COc1ccc(CNC(=O)C(C)N2CCN(c3ccc(C(C)=O)cc3)CC2)cc1", "note": "(stereo not shown)", "hERG current change (%, negative = inhibition) at 10uM": -55.1}, {"molecule": "COc1ccc(NC(=S)NCCN2CCC(C)CC2)cc1Cl", "hERG current change (%, negative = inhibition) at 10uM": -30.5}, {"molecule": "CCOc1ccc(NC(=O)N2C[C@H]3C[C@@H](C2)c2cccc(=O)n2C3)cc1", "hERG current change (%, negative = inhibition) at 10uM": 8.54}, {"molecule": "Cc1c(CN2CCN(CC(C)C)C(CCO)C2)[nH]c2ccc(Cl)cc12", "note": "(stereo not shown)", "hERG current change (%, negative = inhibition) at 10uM": -34.4}, {"molecule": "C=CCn1cnc2c(sc3nc(C)cc(C)c32)c1=O", "hERG current change (%, negative = inhibition) at 10uM": -6.75}, {"molecule": "CC(C)(C)c1ccc(C(=O)N2CCN(Cc3ccccc3)CC2)cc1", "hERG current change (%, negative = inhibition) at 10uM": -3.08}, {"molecule": "Cc1ccc(S(=O)(=O)NCCC(=O)OCC(=O)NC(=O)c2cccn2C)cc1", "hERG current change (%, negative = inhibition) at 10uM": -12.5}, {"molecule": "CCCC(=O)Nc1cccc(-c2cn3ccsc3n2)c1", "hERG current change (%, negative = inhibition) at 10uM": -47.5}, {"molecule": "O=C(COc1ccccc1)NCc1n[nH]c(=S)n1-c1ccccc1", "hERG current change (%, negative = inhibition) at 10uM": 17.5}, {"molecule": "Cc1ccc(OCC(=O)N2CCC(N3CCCCCC3)CC2)cc1", "hERG current change (%, negative = inhibition) at 10uM": -28.3}, {"molecule": "Cc1ccc(S(=O)(=O)N2CCN(CC(=O)Nc3ccc(N4CCOCC4)cc3)CC2)cc1C", "hERG current change (%, negative = inhibition) at 10uM": -11.5}, {"molecule": "O=C(CN1CCOCC1)Nc1scc(-c2ccccc2)c1C(=O)N1CCOCC1", "hERG current change (%, negative = inhibition) at 10uM": -34.9}, {"molecule": "CCC(CC)NC(=O)c1cc2c(C)nn(Cc3ccccc3Cl)c2s1", "hERG current change (%, negative = inhibition) at 10uM": 10.9}, {"molecule": "Cc1cc(C)c(Nc2cc(S(=O)(=O)[O-])c(N)c3c2C(=O)c2ccccc2C3=O)c(C)c1.[Na+]", "hERG current change (%, negative = inhibition) at 10uM": 12}, {"molecule": "CN(C)S(=O)(=O)c1cccc(NC(=O)CNCC2CCCCC2)c1.O=C(O)C(=O)O", "hERG current change (%, negative = inhibition) at 10uM": -1.77}, {"molecule": "Cc1ccc(OCc2nnc(SCC(=O)N3CCc4ccccc43)n2C)cc1", "hERG current change (%, negative = inhibition) at 10uM": 16.4}, {"molecule": "NNC(=O)CC12CC3CC(C1)CC(n1ncnn1)(C3)C2", "hERG current change (%, negative = inhibition) at 10uM": -15.1}, {"molecule": "COc1ccc(Nc2c3c(nc4ccccc24)CCCC3)cc1OC", "hERG current change (%, negative = inhibition) at 10uM": -73.2}, {"molecule": "COc1c(Cl)cc(C(=O)Nc2ccccc2-c2ccccc2)cc1Cl", "hERG current change (%, negative = inhibition) at 10uM": 0.345}, {"molecule": "Cc1ccc(CN(C)CC(=O)Nc2ccccc2C(=O)NC2CC2)o1", "hERG current change (%, negative = inhibition) at 10uM": -7.18}, {"molecule": "Cc1cc(C)nc(/N=C(\\N)Nc2ccc(OCc3ccccc3)cc2)n1", "hERG current change (%, negative = inhibition) at 10uM": -78.2}, {"molecule": "COC(=O)c1nc(NC(=O)c2ccccc2)n[nH]1", "hERG current change (%, negative = inhibition) at 10uM": -9.58}, {"molecule": "Cn1c(CCN2CCN(c3ccccn3)CC2)nc2cc(NC(=O)COc3ccccc3)ccc21", "hERG current change (%, negative = inhibition) at 10uM": -72.5}, {"molecule": "CCS(=O)(=O)NCC(c1ccco1)N1CCN(c2ccccc2F)CC1", "note": "(stereo not shown)", "hERG current change (%, negative = inhibition) at 10uM": -1.69}, {"molecule": "Cc1cc(C)n(C(=O)CNC(=O)c2ccco2)n1", "hERG current change (%, negative = inhibition) at 10uM": 11.9}, {"molecule": "O=C(c1ccc2c3c(cccc13)CC2)C1CCCN(Cc2ncc[nH]2)C1", "note": "(stereo not shown)", "hERG current change (%, negative = inhibition) at 10uM": -55.7}, {"molecule": "CCN1CCN(C(=O)c2ccc3c(Cl)c4c(nc3c2)CCCC4)CC1", "hERG current change (%, negative = inhibition) at 10uM": 6.65}, {"molecule": "O=c1ccc(-c2nc3ccccc3n2Cc2ccccc2Cl)c[nH]1", "hERG current change (%, negative = inhibition) at 10uM": -11.9}, {"molecule": "CCOc1ccc2oc(C(=O)OCC(=O)NC3CCCC3)c(C)c2c1", "hERG current change (%, negative = inhibition) at 10uM": 11.1}, {"molecule": "O=C(c1ccc(F)cc1)N1CCN(S(=O)(=O)c2ccc(Br)cc2)CC1", "hERG current change (%, negative = inhibition) at 10uM": -5.63}, {"molecule": "CCOC(=O)c1c(-c2ccc(C)o2)csc1NC(=O)CSc1nnnn1-c1ccccc1", "hERG current change (%, negative = inhibition) at 10uM": -3.66}, {"molecule": "O=C(O)C(=O)O.O=C(c1cccc(F)c1)N1CCN(Cc2cccc(Br)c2)CC1", "hERG current change (%, negative = inhibition) at 10uM": -48.6}, {"molecule": "CC(=O)c1ccc(N(C(=O)CNC(=O)c2ccco2)C(C(=O)NC2CCCC2)c2ccncc2)cc1", "note": "(stereo not shown)", "hERG current change (%, negative = inhibition) at 10uM": 20.3}, {"molecule": "CCOC(=O)c1nn(-c2ccc(C)cc2)cc1C(=O)c1ccccc1", "hERG current change (%, negative = inhibition) at 10uM": -9.04}, {"molecule": "CCCc1[nH]n(-c2ccc([N+](=O)[O-])cc2)c(=O)c1C(C)=NCc1ccncc1", "hERG current change (%, negative = inhibition) at 10uM": -52.4}, {"molecule": "Cc1cc(NS(=O)(=O)c2ccc(NC(=O)c3c(F)c(F)c(F)c(F)c3F)cc2)nc(C)n1", "hERG current change (%, negative = inhibition) at 10uM": 4.63}, {"molecule": "Cc1ccc(OCc2cc(C(=O)NC(C)Cc3cccc(C)n3)no2)cn1", "note": "(stereo not shown)", "hERG current change (%, negative = inhibition) at 10uM": 17.8}, {"molecule": "N=c1c2c(-c3ccccc3)c(-c3ccccc3)n(Cc3ccco3)c2ncn1CCCN1CCOCC1", "hERG current change (%, negative = inhibition) at 10uM": -84.9}, {"molecule": "CCOC(=O)c1sc2nc(C)nc(N3CCN(c4ncccn4)CC3)c2c1C", "hERG current change (%, negative = inhibition) at 10uM": 1.82}, {"molecule": "OC1CCN(Cc2ccc(OCc3ccccc3)cc2)CC1", "hERG current change (%, negative = inhibition) at 10uM": -5.07}, {"molecule": "O=C(N/N=C\\c1ccc(COc2ccc([N+](=O)[O-])cc2)o1)c1ccc(Cl)cc1", "hERG current change (%, negative = inhibition) at 10uM": -67.6}, {"molecule": "CC(NC(=O)c1ccco1)C12CC3CC(CC(C3)C1)C2", "note": "(stereo not shown)", "hERG current change (%, negative = inhibition) at 10uM": -50.1}, {"molecule": "O=C(CSC1=NCCS1)NC(NC(=O)CSC1=NCCS1)c1ccccc1", "hERG current change (%, negative = inhibition) at 10uM": 18.6}]}]}
